Compound activity as filed in PubChem.
This is one part of a sample in which hits are shown more often than they occur.
Methyltransferases: Primary Screen for Target Class Profiling of Small Molecule Inhibitors of Methyltransferases; purified enzyme, MTase-Glo SAH luminescence; active compounds read low; calls only at 40 µM; 3.9% of 25,000 active; AID 1745853, 2022; call rule not given here
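Each enzyme was assayed with SAM and its substrate. SAH formation detected by MTase-Glo luminescence; single-point 40 uM screen[…].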
Active calls of the source: *; i = inactive; + = active, no number. % is set by controls: 0 for no effect and ±100 for the full control effect.

SMILES | Methyltransferases
CC(C)NNC(=O)c1ccncc1 | i
N#Cc1ccc(CN2CCC3(CC(c4cccc(C(F)(F)F)c4)=NO3)C2)cc1 (stereo unspecified) | i
Clc1ccc(Cn2c(CN3CCCC3)nc3ccccc32)cc1 | i
Oc1ccc(Nc2nc(-c3ccc(Cl)cc3)cs2)cc1 | i
O=C(CCc1nnc2n(Cc3ccccc3Cl)c(=O)c3ccccc3n12)Nc1ccc(F)c(F)c1 | i
Oc1ccc([C@@H]2Oc3ccc(O)cc3[C@@H]3CCC[C@@H]32)cc1 | i
Cc1cc(C(=O)N2CCn3nc(C(C)O)cc3C2)c2ccc(F)cc2n1 (stereo unspecified) | i
CCCn1c(=O)c2ccc(C(=O)NC(C)C)cc2n2c(=O)n(CC(=O)Nc3ccc(CC)cc3)nc12 | i
C[C@@H]1CC[C@]2(C(=O)O)CC[C@]3(C)C(=CCC4[C@@]5(C)C[C@@H](O)[C@H](O)[C@@](C)(CO)C5CC[C@]43C)C2[C@H]1C (stereo partly specified) | i
Cc1nc(-c2ccc(OC3CCN(C(=O)NC4CCCCC4)C3)cc2)no1 (stereo unspecified) | i
CCOC(=O)c1cc2n(n1)CC(C)(C(=O)NCCC(C)C)N(c1ccc(C)c(Cl)c1)C2=O (stereo unspecified) | i
CC(=O)c1ccc(Nc2nc3c(S(=O)(=O)c4ccccc4)nnn3c3ccccc23)cc1 | i
CC1(C)CCC2(C(=O)OC3OC(COC4OC(CO)C(O)C(O)C4O)C(O)C(O)C3O)CCC3(C)C(=CCC4C5(C)CCC(OC6OCC(O)C(O)C6O)C(C)(C)C5CCC43C)C2C1O (stereo unspecified) | i
O=C(NCc1ccc2c(c1)OCO2)c1ccc2c(=O)nc3c(-c4ccccc4)n[nH]n3c2c1 | i
O=C(/C=C/c1ccc(O)cc1)OC[C@@]1(O)C=C[C@@H]2C(C(=O)O)=CO[C@@H](O[C@@H]3O[C@H](CO)[C@@H](O)[C@H](O)[C@H]3O)[C@@H]21 | +
O=C(Cn1c(=O)c2ccc(Cl)cc2n2nncc12)NCc1ccc2c(c1)OCO2 | i
Cc1cc(C)cc(-c2cnc3cc(Cl)c(-c4cccc(O)c4)cc3c2OCCCN)c1 | +
O=C(O)CC1(O)C(=O)Nc2ccccc21 (stereo unspecified) | +
C=C1C(=O)O[C@H]2[C@H]1[C@@H](OC(=O)/C(C)=C\C)C[C@]1(C)O[C@@H]1[C@H]1O[C@H]1C(=C)[C@H]2O | i
CCOCC(=O)N[C@@H]1CN(S(C)(=O)=O)C[C@H]1CN(C)C | i
CC(=O)O[C@H]1C[C@@](O)(C(C)C)[C@@H]2[C@@H](OC(=O)c3ccc(O)cc3)CC(C)=CC[C@@]12C | i
CCC(C)NC(=O)c1ccc2c(=O)n(C(C)C)c3nn(Cc4ccccc4Cl)c(=O)n3c2c1 (stereo unspecified) | i
CC(C)NC(=O)c1ccc2c(=O)n(C(C)C)c3nn(CC(=O)Nc4ccccc4)c(=O)n3c2c1 | i
CN1CCCN(CC(=O)N2CCCC(c3ccc(C(=O)O)cc3)C2)CC1 (stereo unspecified) | i
Cc1ccccc1CN1C(=O)c2nc3ccccc3n2CC1(C)C(=O)NC1CCCC1 (stereo unspecified) | i
SMILES | Methyltransferases
O=C(c1ccccc1)N1CCCN(c2nc3ncccc3o2)CC1 | i
Fc1cccc2c1NC(c1ccc(Cl)cc1)C1CC=CC21 (stereo unspecified) | i
COc1cc(C(=O)OC[C@H]2O[C@@H](OC(C)(C)C(=O)O)[C@H](O)[C@@H](O)[C@@H]2O)cc(OC)c1O | i
CC(=O)Nc1c2n(c3ccccc13)CC(C)(C(=O)NC1CCCC1)N(Cc1ccccc1Cl)C2=O (stereo unspecified) | i
CC(C)OCCCNC(=O)CCc1nnc2ccc(NCc3ccc4c(c3)OCO4)nn12 | i
COc1ccc(C2(O)CCC(N3CC[C@@H](NC(=O)CNC(=O)c4cccc(C(F)(F)F)c4)C3)CC2)cn1 (stereo partly specified) | +
CN1C(=O)c2cc(C(=O)NCc3ccccn3)nn2CC1(C)C(=O)NCc1ccccc1 (stereo unspecified) | i
Cc1ccc(C(=O)C(C)n2nc3n(C(C)C)c(=O)c4ccc(C(=O)NC(C)C)cc4n3c2=O)cc1C (stereo unspecified) | i
Cn1c(=O)c2ccc(C(=O)NC3CCCC3)cc2n2c(=O)n(Cc3cccc(Cl)c3)nc12 | i
COc1ccc2cc3n(c2c1)CC(C)(C(=O)NC1CCCC1)N(Cc1cccs1)C3=O (stereo unspecified) | i
CCOc1ccc(NC(=O)N2CCn3cccc3C2Cc2ccccc2)cc1 (stereo unspecified) | i
COc1ccc2nc3n[nH]c(C)c3c(NCCOCCO)c2c1 | +
CC1(C)CCC(c2ccc(Cl)cc2)=C(CN2CCN(c3ccc(C(=O)NS(=O)(=O)c4ccc(N[C@H](CCN5CCOCC5)CSc5ccccc5)c(S(=O)(=O)C(F)(F)F)c4)cc3)CC2)C1 | +
COc1ccc(C(=O)N2CCCCCNC(=O)[C@@H]3CCC[C@@H]32)cn1 | i
Cc1c(O)cc(O)c2c(=O)c(O)c(-c3ccc(O)c(O)c3)oc12 | +
CCC(C)NC(=O)c1ccc2c(=O)n(CC(C)C)c3nn(Cc4ccccc4C)c(=O)n3c2c1 (stereo unspecified) | i
O=C(NCCCn1ccnc1)c1cc(-c2ccco2)on1 | i
CN(C)c1nc(NC2CCC(NC(=O)c3ccc(F)c(F)c3)CC2)nc2ccccc12 (stereo unspecified) | +
Cc1cccc(N2C(=O)c3cc4occc4n3CC2(C)C(=O)NC2CCCC(C)C2C)c1C (stereo unspecified) | i
COC(=O)Cn1nc(-c2cccc(OC)c2)c2ccccc21 | i
O=C(CCc1nnc2n(Cc3ccc(F)cc3)c(=O)c3ccccc3n12)NCCc1c[nH]c2ccccc12 | i
COCCCN1C(=O)c2ccccc2CC1(C)C(=O)NC1CCCCCCC1 (stereo unspecified) | i
CCCC(=O)NCCc1csc(-c2ccc(Cl)cc2)n1 | i
C/C=C1\[C@H](OC2OC(COC3OC(CO)C(O)C(O)C3O)C(O)C(O)C2O)OC=C(C(=O)OC)[C@H]1CC(=O)OCCc1ccc(O)cc1 (stereo partly specified) | i
CCC(C)NC(=O)c1ccc2c(=O)n(CCC(C)C)c3nn(Cc4ccccc4F)c(=O)n3c2c1 (stereo unspecified) | i
SMILES | Methyltransferases
O=C(Cn1c(=O)oc2cc(S(=O)(=O)N3CCCC3)ccc21)Nc1ccc(F)cc1 | i
Cc1cc(C)cc(N2C(=O)c3cc4oc(C)cc4n3CC2(C)C(=O)NC2CCCCCC2)c1 (stereo unspecified) | i
Cc1ccc(CNC(=O)c2ccc3c(=O)[nH]c4c(C(=O)NC(C)C)sc(=S)n4c3c2)cc1 | +
Cc1c(CN(C)C(=O)/C=C/c2cnc3c(c2)CCC(=O)N3)oc2ccccc12 | i
CN(C)CCc1c[nH]c2ccc(C[C@H]3COC(=O)N3)cc12 | i
CCc1cccc(NC(=O)Cn2nc3n(C)c(=O)c4ccc(C(=O)NC(C)CC)cc4n3c2=O)c1 (stereo unspecified) | i
COCCn1c(COc2c(F)ccc(Cl)c2F)nnc1C1CC(N)C1 (stereo unspecified) | i
COC(=O)C1=COC(O[C@@H]2O[C@H](CO[C@@H]3O[C@H](COC(=O)/C=C\c4ccc(O)cc4)[C@@H](O)[C@H](O)[C@H]3O)[C@@H](O)[C@H](O)[C@H]2O)C2C(CO)=CCC12 (stereo partly specified) | i
COc1ccc(C2NC(C(=O)O)Cc3c2[nH]c2ccccc32)cc1OC (stereo unspecified) | i
COc1ccc(-c2nc(-c3cc(C(F)(F)F)cc(C(F)(F)F)c3)n(Cc3ccc(C(N)=O)cc3)c2-c2ccc(OC)cc2)cc1 | +
